About 79,000 compounds went through this panel and 15% of them were active in at least one assay; those are over-represented in the sample as a whole. A number with no mark means an inactive call. Active and inactive are the calls of the source. Cut-off read from the data, not from the text of the source: active = growth inhibition above about 70%; inactive = the rest.

A short description of test [1]: NCI Yeast Anticancer Drug Screen. Data for the rad50 strain (AID 155).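 Note: 0% = growth of vehicle-only cultures of the same strain.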 Conditions: S. cerevisiae rad50 strain growth inhibition; at 50.0 µM; active compounds read high. The method in brief:
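Relative growth inhibition (compound vs vehicle) was measured in yeast with a defined repair-gene alteration.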

Test [2] in a line: NCI Yeast Anticancer Drug Screen. Data for the mec2-1 strain (AID 157). Conditions: S. cerevisiae mec2-1 strain, at 50.0 µM, active compounds read high. The method in brief:
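Test agents were screened against the mec2-1 yeast strain, with defined DNA repair or cell cycle alteration. Growth was scored as inhibition against vehicle-only controls.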

Test [3] can be described thus: NCI Yeast Anticancer Drug Screen. Data for the sgs1 mgt1 strain (AID 161).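 Note: 0% = growth of cultures given vehicle only.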 Particulars: S. cerevisiae sgs1 mgt1 strain, at 50.0 µM, active compounds read high. The method in brief: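 Test agents were incubated with a DNA-repair-mutant yeast strain. Growth was then read and compared against vehicle-treated controls.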
Test [4] can be described thus: NCI Yeast Anticancer Drug Screen. Data for the cln2 rad14 strain (AID 165).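 Note: 0% = growth equal to vehicle treated cultures.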 Conditions: S. cerevisiae cln2 rad14 strain, at 50.0 µM, active compounds read high. The method in brief:
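Growth of compound-exposed yeast (cln2 rad14 genotype) measured and expressed as inhibition relative to vehicle.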

The nature of test [5]: NCI Yeast Anticancer Drug Screen. Data for the bub3 strain (AID 167). Conditions: S. cerevisiae bub3 mutant strain, at 50.0 µM, active compounds read high. The essentials: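 Screening used yeast with an engineered genetic alteration affecting cell cycle control. Compound-exposed cultures were compared with vehicle cultures, and reduced growth was taken as inhibition.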
Test [6] can be described thus: NCI Yeast Anticancer Drug Screen. Data for the mlh1 rad18 strain (AID 175). Conditions: S. cerevisiae mlh1 rad18 strain growth inhibition; at 50.0 µM; active compounds read high. The method in brief:
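In this whole-cell yeast screen, a strain with altered DNA damage repair is challenged with compound, and its growth is measured against matched vehicle-treated controls.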

Regarding `O=C(c1ccc(Cl)c(Cl)c1)N1CCCCC1`, the growth inhibition in test [1] is -1.25%; in test [2] it was -7%; in test [3], 13.8%; in test [4] it was -48.5%; in test [5] it was -12.5%; in test [6], -6.25%.
Take `Cc1cc(N(CCC#N)CCC#N)ccc1/C=C(\NC(=O)/C=C/c1ccccc1)C(=O)Nc1ccc(Cl)cc1`: the growth inhibition was -7.1% in test [1]; -15.1% in test [2]; 2.2% in test [3]; 1.7% in test [4]; 3.9% in test [5]; -1.65% in test [6].
Turning to `C/[N+]([O-])=N/COC1OC(COC2OCC(O)C(O)C2O)C(O)C(O)C1O` (stereo not given), the growth inhibition in test [1] was 7.5%; in test [2] it was -0.4%; in test [3] it was 25.6%; in test [4] it was 13.8%; in test [5], 8.85%; in test [6], 3.7%.
For `CCN(CC)c1cc2c(cc1Br)-c1ccccc1C2=O`, the growth inhibition in test [1] was 4%; in test [2], -2.9%; in test [3] it was 5.7%; in test [4] it was 52.2%; in test [5], 7.95%; in test [6] it was 36%.
As to `CCN(c1ccccc1)c1cc2c(cc1[N+](=O)[O-])no[n+]2[O-]`, the growth inhibition is 97.1% (active) in test [1]; 96.9% (active) in test [2]; 98.3% (active) in test [3]; 96.6% (active) in test [4]; 98.1% (active) in test [5]; 97.1% (active) in test [6].
On to `COc1cccc(C(c2cc3c(cc2O)OCO3)N2CCOCC2)c1O` (stereo not given), for which the growth inhibition in test [1] is 15.9%; in test [2], 30.6%; in test [3], 51.4%; in test [4], 8.7%; in test [5] it was 1.35%; in test [6] it was 77.4% (active).
Consider `COCc1cc(CC(C)=O)nc(C/C=N/NC(N)=O)n1`, for which the growth inhibition in test [1] was -18.4%; in test [2], -10.4%; in test [3], -9.75%; in test [4], -28.4%; in test [5] it was -47%; in test [6], -11.7%.
Take `CN1NC(c2ccccc2)=NN=C1c1ccccc1`: the growth inhibition is -8.5% in test [1]; 21.9% in test [2]; 11.3% in test [3]; 0.75% in test [4]; 15.8% in test [5]; 3.65% in test [6].
For the compound `[N-]=[N+]=NCN1C(=O)C2C3C=CC(C2C1=O)C1C2C(=O)N(CN=[N+]=[N-])C(=O)C2C31` (stereo not given), the growth inhibition in test [1] is -3.2%; in test [2] it was -4.1%; in test [3] it was -39.4%; in test [4], 4.4%; in test [5], -25.8%; in test [6], -42.1%.
On to `O=[N+]([O-])c1cc(Br)ccc1N1CCCC1`, for which the growth inhibition in test [1] was -8.7%; in test [2], 4.2%; in test [3] it was 4.05%; in test [4] it was -11.7%; in test [5] it was -2.3%; in test [6], -6.85%.
Consider `CN=NN(C)C(=O)NC`, for which the growth inhibition in test [1] is -11.9%; in test [2], 0.7%; in test [3], 10.1%; in test [4], -13%; in test [5], -25%; in test [6], 30.4%.
For the compound `CCC(C)C/C(C)=N\NC(N)=O` (stereo not given), the growth inhibition in test [1] was 1.75%; in test [2], 0.1%; in test [3], 3.1%; in test [4], 9.2%; in test [5] it was -4.75%; in test [6], 6.25%.
With `Clc1cnnc2nc[nH]c12`, the growth inhibition in test [1] was -10.8%; in test [2], -7.4%; in test [3], -24.2%; in test [4], -28.1%; in test [5] it was -15.8%; in test [6], -23.2%.
Regarding `Cc1cc(N(C)c2ccccc2)nc(N(C)c2ccccc2)n1`, the growth inhibition in test [1] is -24.4%; in test [2] it was -16.6%; in test [3], -6.05%; in test [4], -14.6%; in test [5], -23.3%; in test [6] it was -61.5%.
On to `COC(=O)C1C(=C(c2ccccc2)c2ccccc2)C1c1ccccc1` (stereo not given), for which the growth inhibition in test [1] was -1.75%; in test [2], -15.2%; in test [3], -11.8%; in test [4] it was -11.4%; in test [5], 6.85%; in test [6], -8.7%.
Consider `CSc1ccc(NC(=O)c2ccc(C(=O)Nc3ccc(SC)cc3)cc2)cc1`, for which the growth inhibition in test [1] is -17.5%; in test [2] it was -10.7%; in test [3], -12.6%; in test [4], -14.9%; in test [5], -1.95%; in test [6], -26.7%.
For the compound `N=c1c(C(=O)O)cccn1O`, the growth inhibition in test [1] is 8.1%; in test [2], -5.1%; in test [3], 9.1%; in test [4], -50.9%; in test [5] it was -6.55%; in test [6] it was 4.9%.
Regarding `COc1ccc(C(=O)N/N=C/c2cccc(OC)c2OC)cc1`, the growth inhibition was -6.3% in test [1]; -4.75% in test [2]; -20.1% in test [3]; -26.2% in test [4]; 13.1% in test [5]; -41.8% in test [6].
Take `CCCCCCCCCCCCCC#N`: the growth inhibition in test [1] was 5.85%; in test [2], -3.55%; in test [3], 3.35%; in test [4], 5.25%; in test [5] it was 1.65%; in test [6], 25.8%.
For the compound `CCOC(=O)C(=CN(C)c1ccc(C)cc1)C(=O)OCC`, the growth inhibition in test [1] was 20.4%; in test [2] it was 2.65%; in test [3], 8.2%; in test [4], 9.7%; in test [5], 25.6%; in test [6], 8.9%.

(Values after PubChem BioAssay (NCI).)
